According to PubChem BioAssay AID2629 (Broad Institute, 2010):
Among all 320,000 compounds or so, about 1,900 (0.59%) were called active. No stated cut-off is given here; in the data, active means inhibition mostly above about 10% (no sharp cut-off); inactive means mostly below about 6.7%. Only a selection was taken, and actives are over-represented in it overall.

biological target: Protein LANA1 (Human herpesvirus 8 type P (isolate GK18)) (UniProt Q9QR71); assay: blockers of LANA interaction with H2A/H2B – biochemical, FP readout, HTS, primary screen (AID 2629); conditions: cell-free LANA-H2A/H2B peptide, fluorescence polarization, stronger effect = higher value, concentration not given here
Sequence (Q9QR71 whole entry, looked up): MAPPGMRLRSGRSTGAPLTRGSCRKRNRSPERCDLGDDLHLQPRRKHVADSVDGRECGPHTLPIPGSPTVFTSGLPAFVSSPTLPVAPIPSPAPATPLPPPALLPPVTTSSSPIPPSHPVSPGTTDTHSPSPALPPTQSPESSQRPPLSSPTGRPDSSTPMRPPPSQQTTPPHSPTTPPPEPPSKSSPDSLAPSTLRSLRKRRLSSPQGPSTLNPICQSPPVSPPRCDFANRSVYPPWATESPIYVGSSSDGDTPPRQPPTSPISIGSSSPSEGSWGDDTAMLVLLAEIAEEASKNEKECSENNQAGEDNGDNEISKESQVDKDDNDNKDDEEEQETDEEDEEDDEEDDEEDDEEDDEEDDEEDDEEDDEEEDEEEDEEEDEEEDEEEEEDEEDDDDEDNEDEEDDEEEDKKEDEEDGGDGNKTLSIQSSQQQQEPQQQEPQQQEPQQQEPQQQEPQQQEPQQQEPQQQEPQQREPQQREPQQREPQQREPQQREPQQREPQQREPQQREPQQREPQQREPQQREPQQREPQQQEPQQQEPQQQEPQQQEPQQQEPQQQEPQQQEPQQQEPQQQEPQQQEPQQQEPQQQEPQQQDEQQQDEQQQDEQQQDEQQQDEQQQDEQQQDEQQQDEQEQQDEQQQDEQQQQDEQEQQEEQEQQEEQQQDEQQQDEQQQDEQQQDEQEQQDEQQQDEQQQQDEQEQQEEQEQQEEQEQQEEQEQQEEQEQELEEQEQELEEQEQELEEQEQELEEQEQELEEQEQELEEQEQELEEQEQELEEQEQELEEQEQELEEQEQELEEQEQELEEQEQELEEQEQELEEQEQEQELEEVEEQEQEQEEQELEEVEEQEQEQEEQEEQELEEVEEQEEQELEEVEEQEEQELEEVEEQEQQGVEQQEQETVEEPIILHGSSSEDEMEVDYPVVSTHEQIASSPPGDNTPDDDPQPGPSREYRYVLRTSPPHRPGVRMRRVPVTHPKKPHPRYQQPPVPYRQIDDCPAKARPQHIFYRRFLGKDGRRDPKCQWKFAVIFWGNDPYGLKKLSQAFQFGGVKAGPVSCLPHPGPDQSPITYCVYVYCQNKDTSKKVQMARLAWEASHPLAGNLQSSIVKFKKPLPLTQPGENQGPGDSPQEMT

inhibition, active:
COc1ccc(-c2onc3ccc(C(C)=O)cc23)cc1 26.3%, O=C(C1=C(O)C(=O)N(Cc2ccccc2)C1c1cccnc1)c1ccco1 (centres undefined) 10.9%, CC[N+](C)(CC)CCC[n+]1c(-c2ccccc2)c2cc(N)ccc2c2ccc(N)cc21 37%, COc1ccc(/C=C/C(=O)c2cc(Br)ccc(=O)c2O)cc1 182%, COC(=O)c1ccc(SCc2ccccc2)nc1 60.3%, CN(CC(=O)Nc1c(Cl)cccc1Cl)C(=O)c1ccncc1 111%, O=C(CCc1ccccc1)NNC(=O)COc1ccc(Cl)cc1 77.8%, CCn1ccnc1CN1CCCC(C(=O)c2ccc3c4c(cccc24)CC3)C1 (centres undefined) 25.9%, CCOC(=O)c1cc2cc3ccccc3cc2oc1=O 16.8%, COc1ccc(C)cc1Nc1nc(-c2c(C)[nH]c3ccccc23)cs1 39.5%, O=S(=O)(Nc1cc(Cl)ccc1N1CCOCC1)c1ccccc1Cl 16.7%, Cc1cc(NC(=O)COC(=O)COc2ccc(Cl)cc2C)c([N+](=O)[O-])cc1C 18.3%, CCCC1C(c2ccccc2)C(C#N)(C#N)C2(C#N)CC1(N)NC2=O (centres undefined) 182%, COc1ccccc1CNC(=O)C1CCCN(S(=O)(=O)c2cccc3cccnc23)C1 (centres undefined) 138%, Cc1noc(C)c1NC(=O)Nc1ccc2c(c1)C(=O)N([C@H](C)CO)C[C@H](C)[C@@H](CN(C)S(=O)(=O)c1cn(C)cn1)O2 546% [above what the read-out allows, likely interference], CCOC(=O)N1CCN(CC(=O)Nc2cc(C)nn2-c2nc3ccccc3s2)CC1 16.1%, CC(C)Cn1c(N)c(C(=O)COC(=O)C2CCCN2C(=O)c2cccs2)c(=O)n(C)c1=O (centres undefined) 18.2%

inhibition, inactive:
Oc1ccc(-c2[nH]ncc2-c2nc3ccccc3s2)c(O)c1 3.42%, COCCCNC(=O)Cc1ccc(-n2c(C)nc3cccnc32)cc1 -0.715%, COc1ccc(NC(=O)NNC(=O)COc2cc(C)c(Cl)c(C)c2)c(OC)c1 -5.21%, COc1cc(N/C=C2\CC(=O)NC(C)=C2C#N)cc(OC)c1OC 1.67%, COc1ccc(-c2nc(N)sc2C2(O)C(=O)Nc3c(Br)cc(F)cc32)cc1OC (centres undefined) -10.7%, CCc1nnc(NC(=O)[C@@H](NC(=O)c2cccc(C)c2)C(C)C)s1 1.78%, COc1ccc2c(C)cc3nnnn3c2c1 6.55%, CC(C)COC(=O)n1c(=O)oc2ccc(S(=O)(=O)N3CCCCC3)cc21 2.24%, CC(OC(=O)c1ccc2noc(-c3ccccc3)c2c1)C(N)=O (centres undefined) -5.93%, CN(c1ccccc1)S(=O)(=O)c1ccc(Cl)c(C(=O)OCC(=O)NCc2ccco2)c1 -3.84%, CCC1=C(OC(=O)N(CC)CC)N2C(=O)OC(=NCCc3c[nH]c4ccccc34)[C@]2(C)[C@H]2C1=CC[C@H]1C(=O)N(CC)C(=O)[C@H]12 1.67%, CN(CC(=O)NCCc1ccc(S(N)(=O)=O)cc1)CC(=O)Nc1ccc(Cl)cc1 -9.65%, CCCN(CCC)CC(O)COc1ccccc1C(=O)Nc1ccccc1 (centres undefined) -2.37%, COc1ccc(C)cc1NC(=O)CNCc1cccs1 0.209%, CCCn1nc2cc(C(=O)NCc3ccccc3)ccc2c1OCC 3.43%, NC(=O)COC(=O)c1sc2cc(F)ccc2c1Cl 0.759%, COc1ccc(C(=O)Nc2c(N)nc(SCC(=O)Nc3ccc(C(C)=O)cc3)[nH]c2=O)cc1 2.95%, CC(C)(C)OC(=O)C[C@@H]1C/C=C\C[C@@H](CC(=O)N[C@H](CO)Cc2ccccc2)C(=O)NCCOC1=O -192%, O=C(CN1C(=O)NC2(CCCC2)C1=O)Nc1cc(C(F)(F)F)ccc1N1CCOCC1 -2.08%, CN(C)S(=O)(=O)c1ccc(NC(=O)COC(=O)Cn2[nH]c(=O)c3ccccc3c2=O)cc1 3.02%, CCNC(=S)N(CCN(CC)CC)Cc1cc2cc3c(cc2[nH]c1=O)OCCO3 -5.92%, Cn1cc(CN2CCC(C(O)CCc3ccccc3)CC2)c(-c2ccccc2F)n1 (centres undefined) 1.03%, Cc1onc(-c2ccccc2)c1C(=O)Nc1ccccc1C#N 1.04%, C=CCc1cccc2cc(C(=O)OCC)c(=O)oc12 -5.34%, COC(=O)c1ccccc1OCC(=O)N1CCN(c2ccc(Cl)cc2)CC1 3.13%, O=C1CN(c2nc(-c3ccccc3)c3cc(Br)ccc3n2)c2ccccc2N1 -7.77%, CCCCc1cc2c(s1)CCCC/C2=N/O -0.97%, O=C(Nc1ccccc1)/C(=C\c1ccco1)NC(=O)c1ccco1 4.48%, COc1ccc(NC(=O)Nc2ccc3c(c2)C(=O)N([C@H](C)CO)C[C@H](C)[C@@H](CN(C)C(=O)Nc2ccc4c(c2)OCO4)O3)cc1 1.05%, O=C(CSc1nnc(-c2ccccc2O)o1)NC1CCCCC1 3.2%, Cc1ccc(C(=O)CCC(=O)N(C)CC(=O)Nc2c(Cl)cccc2Cl)cc1 4.61%, CCCCCCCCCCOC(=O)Cn1c(COc2cccc(OC)c2)[n+](C)c2ccccc21 6.12%, CCn1cc(C(=O)NCCCN2CCCCCC2)c(=O)c2cc(S(=O)(=O)N3CCc4ccccc4C3)ccc21 1.1%, Cc1ccc(NC(=O)CSCC(=O)Nc2sccc2C#N)cc1 1.52%, Cc1ccc(CCN2CC(C(=O)NCCc3ccccc3)CC2=O)cc1 (centres undefined) 18.8%, COc1cc(C(=O)Nc2ncccc2C)ccc1OCC(=O)N1CCOCC1 -0.868%, CCOc1ccc2nc(N(CCN(C)C)C(=O)c3ccc4ccccc4c3)sc2c1 -2.61%, Cc1cc(C=O)c(C)n1-c1ccc(NC2CCCCC2)c([N+](=O)[O-])c1 5.17%, COc1ccc(C2C(C(C)=O)=C(O)C(=O)N2Cc2cccnc2)cc1 (centres undefined) 0.519%, CCc1nn(CCCC(=O)NC(C)c2ccccc2)c(=O)c2cc3occc3n12 (centres undefined) 1.99%, CC(=O)c1sc(N/N=C/c2ccc(C(C)C)cc2)nc1C 2.17%, O=C1COc2ccc(C(=O)COC(=O)C3CC(O)CN3S(=O)(=O)c3ccc(Cl)cc3)cc2N1 (centres undefined) -4.73%, C=C(C)CNC(=S)/N=c1\scc(C)n1CC 3.02%, Cc1cccc(C(=O)NCC(=O)OCC(=O)N(C)CC(=O)Nc2ccccc2Cl)c1 -3.61%, O=C(Nc1ccccn1)C1CCN(S(=O)(=O)c2ccccc2)CC1 -0.314%, Cc1cccc(C)c1NC(=O)C1(N(C(=O)c2ccccn2)c2ccc(O)cc2)CCCCC1 -0.134%, Cc1cccn2c(CN(C)C3CCCc4ccccc43)c(C(=O)N3CCOCC3)nc12 (centres undefined) 3.32%, CN(CC(=O)Nc1ccc(F)c(F)c1F)C(=O)Cn1cnc2c1c(=O)n(C)c(=O)n2C 1.35%, COc1ccc(C(=O)NC(=S)N2CCCCC2c2cccnc2)cc1OC (centres undefined) -0.0544%, CCOc1ccc(S(=O)(=O)N(CC(=O)O)c2ccccc2)cc1 18.5%, O=S(=O)(NC1CC1)c1ccc2c3c(cccc13)CC2 -8.67%, O=C(Cc1ccc(-c2ccccc2)cc1)NC(c1ccccc1)c1ccccc1 3.99%, COc1ccc(S(=O)(=O)Nc2cccc3c2O[C@H](CN(C)S(=O)(=O)c2ccc(OC)cc2)[C@@H](C)CN([C@H](C)CO)C3=O)cc1 -1.79%, COC(=O)c1cnc(Nc2cc(C)ccc2OC)c2ccccc12 -2.27%, COC(=O)[C@H](C)[C@H]1C[C@]1(C)[C@H](NC(=O)OCc1ccccc1)c1ccccc1 -3.43%, O=C(NCc1cccs1)C1CCN(S(=O)(=O)c2ccc3c(c2)OCCO3)CC1 -3.5%, COc1cc(OC)c(OC)cc1CN1CCN(C(=O)c2cccc3ccccc23)CC1 0.329%, Cc1ccc(S(=O)(=O)N2CCC(Oc3ccc(-n4cnnn4)cc3)CC2)cc1 -4.09%, O=C(NCCOc1ccccc1F)Nc1ccc(Br)cc1 1.21%, COc1ccc(NC(=O)CN(C)C(=O)c2cc(C3CC3)nn2-c2ccccc2)cc1 -290%, O=C(OCC(=O)N1CCOCC1)c1ccc2ccccc2c1 -0.101%, CCN(C(=O)CSc1cccc[n+]1[O-])c1ccccc1 -3%, COc1ccc(C(=O)OCC(=O)NCCCc2ccccc2)cc1OC -0.725%, O=C(NNC(=O)c1cnccc1C(F)(F)F)c1ccc(Cl)cc1 1.78%, COc1ccccc1NC(=O)COC(=O)CNC(=O)C1CCCCC1 2.31%, O=C(Nc1ccc(Br)cc1)C1CCC(=O)N1Cc1ccccc1Cl (centres undefined) 1.59%, Cc1onc(-c2ccccc2Cl)c1C(=O)OCC(=O)c1ccccc1 4.43%, CCOc1ccc(NC(=O)CN(C)C(=O)c2c(C)noc2C)cc1OCC -1.42%, O=C(Nc1ccncc1)c1ccc(Cl)c([N+](=O)[O-])c1 -1.98%, Cc1ccc(S(=O)(=O)NC[C@H]2O[C@@H](n3cnc4c(N)ncnc43)[C@H](O)[C@@H]2O)s1 -71.8%, CCCCSc1[nH]c(=O)c(C(=O)OCC)cc1C#N 3.53%, COc1cc(NC(=O)COC(=O)c2cnc(C)cn2)c(C)cc1[N+](=O)[O-] 0.629%
